aSyn yeast inh: rescues yeast growth from alpha-synuclein toxicity | Potency, µM (top dose mostly 46.1 µM), for inactives: at the top dose growth rescue (activation), usual class: activators | 370,000 compounds, 0.14% hits | AID 652106 | Yeast expressing alpha-synuclein, growth rescue, BacTiter-Glo, 24 h; further: % of control where 0% means no effect; nearly all actives have a fitted effect of over 65% in size
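Rescue of yeast growth: cells expressing toxic alpha-synuclein, induced in galactose at OD600 0.02, incubated with compound 24 h at 30 C. ATP luminescence quantified growth; inhibitors of toxicity appear as activators.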
Abeta yeast res: A-beta toxicity reversal in yeast | yeast expressing A-beta42, growth rescue, OD600, 48 h; response scale: 0% DMSO, 100% iron-clioquinol control | Potency, µM (top dose mostly 46.1 µM), usual class: activators | 410,000 compounds, 0.063% hits | AID 1347071; further: nearly all actives have a fitted effect of over 55% in size
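Growth rescue measured by 600 nm absorbance after 48 h yeast culture at 30 C with compound. Values normalized between DMSO and an equimolar ferric chloride plus clioquinol control.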
TDP43 rescue: inhibitors of TDP-43 toxicity in yeast; 410,000 compounds, 1.8% hits; TDP-43 expressing yeast growth rescue, BacTiter-Glo, 24 h; AID 652104; Potency, µM (doses to about 46.1 µM), for the others: top-dose growth rescue (activation), most hits filed as activators; further: % of control where 0% means no effect; nearly all actives have a fitted effect of over 50% in size
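Galactose-induced TDP-43 yeast, OD600=0.02, compound pinned; 24 hr, 30 deg C; BacTiter-Glo luminescence for growth. Inhibitors of TDP-43 toxicity read as activators.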
FUS suppressor: FUS proteinopathy suppression in yeast | S. cerevisiae FUS-expressing, growth rescue, OD600, 24 h | Potency, µM (highest dose often 76.6 µM), actives largely listed as activators | 390,000 compounds, 0.24% hits | AID 1347120;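 further: plate controls were DMSO vehicle for no effect and reference control for full effect; nearly all actives have a fitted effect of over 55% in size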
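Absorbance at 600 nm, taken 24hr after compound addition, measured rescue of FUS-yeast growth at 30C. Induction used 2% galactose with seeding at OD 0.005. Controls: CP55940 from 92uM final, DMSO only.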
An asterisk follows results filed as active; i = inactive; ? = inconclusive; nt = no result shown; [ ] = dose if it differs, or a comment. This is a sample that favours compounds with a hit; in the whole collection about 2.1% have one here. The call rests on the fitted dose curve; in most records, active means well fitted curve in the direction sought with a large enough effect; inconclusive means small, poorly fitted or top-dose-only effect, or another doubt; inactive means no such curve, though single readings can be large; an effect the other way counts as inactive or inconclusive. Potency means the concentration at half of the fitted maximal effect.

SMILES	aSyn yeast inh	Abeta yeast res	TDP43 rescue	FUS suppressor
CN(C)c1cccc(-c2nnc(SCC(=O)NCc3ccco3)n2C)c1	-7.1%	nt	nt	nt
O=S(=O)(NCCSCc1ccc(Cl)cc1Cl)c1ccc2c(c1)OCCO2	22.2%	i	?	i
C(=C\c1nc(-c2ccncc2)no1)/c1ccccc1	6.7%	i	11.2µM*	i
Cc1ccc(S(=O)(=O)N2CCN(c3ncnc4sccc34)CC2)cc1C	6.8%	i	11.2µM*	i
O=C(CN1CCN(C(=O)c2c(F)cccc2F)CC1)Nc1ccccc1C(F)(F)F	7.8%	i	15.8µM*	i
CCCCN1CCS(=O)(=O)N(Cc2cn(Cc3ccc(C)cc3)nn2)C(C(=O)OC)C1 (stereo not given)	nt	nt	nt	i
Cc1cc(=O)n2nc(N3CCC(C(=O)Nc4ccc(Br)c(C)c4)CC3)sc2n1	nt	i	14.6%	i
CC(C)(C)c1ccc(NC(=O)COC(=O)c2ccccc2OCC(=O)Nc2ccc(Br)cc2)cc1	-3.6%	nt	nt	nt
COc1cc([N+](=O)[O-])ccc1NC(=O)NCCCN1CCCC1=O	-6.3%	i	-25.0%	i
CCc1ccccc1Nc1ncnc2c1cnn2-c1ccc(Cl)cc1	nt	i	-2.5%	i
O=C(Nc1nc(-c2ccccn2)cs1)C1CCCC1	16.6%	?	20µM*	i
COc1cccc(CNc2nc(Cl)nc3nc[nH]c23)c1	-7.3%	nt	nt	nt
CCS(=O)(=O)NCCc1csc(-c2ccccc2)n1	-1.9%	i	-7.1%	i
Nc1c(C(=O)N2CCCCC2)sc(=S)n1-c1ccccc1	-18.6%	i	19.3%	i
Clc1cccc(CNc2ncnc3c2nc2n3CCCC2)c1	nt	?	12.6µM*	i
CC(NC(=O)c1ccc2c(c1)N(Cc1ccc(Cl)cc1)C(=O)c1ccccc1S2=O)c1ccccc1 (stereo not given)	nt	i	-6.4%	25.1µM*
COc1cc2c(cc1OC)CN(C(=O)c1ccc(OC)c([N+](=O)[O-])c1)CC2	-2.8%	i	3.5%	i
CC(C)(C)c1ccc(-n2nc(C#N)c(Cl)cc2=O)cc1	-1.5%	i	3.55µM*	i
Cc1ccc(-c2nnc(Nc3ccc(Br)cc3)c3ccccc23)cc1S(=O)(=O)N1CCOCC1	10.8%	i	19.5%	?
CCn1cc(C(=O)OCC(=O)Nc2cc(OC)cc(OC)c2)c(=O)c2ccc(C)nc21	nt	i	0.0%	i
Cc1nnc(SCc2ccccc2Cl)c2cc3occc3n12	nt	i	35.5µM*	?
CC(C)c1ccc(S(=O)(=O)NCc2nc3cccnc3n2Cc2ccc(F)cc2)cc1	nt	i	19.1%	i
COc1ccc(-c2cc(-c3nnc(SCC(=O)Nc4nccs4)n3N)[nH]n2)cc1	nt	nt	nt	i
NC(=S)c1ccc(OCCCc2ccccc2)cc1	7.7%	i	10µM*	i
Cc1ccc(CNC(=O)c2ccc(-c3nc(CN4CCc5ccccc54)c(C)o3)cc2)cc1	-0.4%	i	16.5%	i
SMILES	aSyn yeast inh	Abeta yeast res	TDP43 rescue	FUS suppressor
COc1ccc(-c2nc3c4ccccc4ccn3c2Cc2cccc(Cl)c2)cc1OC	16.8%	i	14.1µM*	i
COc1ccc(/C=C\c2onc(C)c2S(=O)(=O)N2CCC(C(=O)Nc3ccccc3OC)CC2)cc1	nt	i	-11.6%	12.6µM*
CCOC(=O)CNC(=O)CSc1nc(-c2ccc(OC)cc2)ns1	16.6%	i	25.1µM*	i
CC(C)CC(COCc1cccc(C(F)(F)F)c1)N1CCN(C(=O)c2cccc(C(F)(F)F)c2)CCC1=O (stereo not given)	22.3%	i	25.2%	?
Cc1cc(C)c2sc(NNC(=O)c3ccc(S(=O)(=O)N4CCc5ccccc5C4)cc3)nc2c1	4.7%	i	7.94µM*	?
Cn1c(OCC2CCCO2)nc2cc(-c3ccccc3)sc2c1=O (stereo not given)	11.1%	i	35.5µM*	i
c1ccc(CN(Cc2ccccc2)C(c2ccnc3ccccc23)c2nnnn2-c2ccc3c(c2)OCCO3)cc1 (stereo not given)	3.1%	i	20.6%	i
O=C(Nc1nnc(-c2ccc(F)cc2)o1)c1cccc([N+](=O)[O-])c1	?	?	11.2µM*	i
CN(C)S(=O)(=O)Oc1ccsc1C(=O)Nc1ccccc1Cl	10.0%	i	44.2%	i
S=C1SCCCN1Cc1ccc(Cl)cc1	2.2%	i	11.2µM*	i
O=[N+]([O-])c1ccc(Sc2nccn2Cc2ccccc2)c([N+](=O)[O-])c1	-6.7%	i	14.1µM*	nt
Clc1ccc([C@H]2OC[C@@]3(CNCCc4c[nH]c5ccccc45)CS[C@H](c4ccc(Cl)cc4)N23)cc1	nt	nt	nt	i
C=CCN1C(=O)[C@@H](CC(=O)N2CCOCC2)[C@]2(C(=O)OCC)CCCCC/C=C/12	nt	nt	nt	i
Nc1nc(Cl)cc(N2CCCC2)n1	2.9%	i	18.1%	i
COc1ccccc1Nc1ncnc2c1nc1n2CCCCC1	nt	i	11.7%	i
CC(=O)c1cccc(NC(=O)N(c2ccccc2)c2ccccc2)c1	11.7%	i	15.8µM*	i
O=C(N/N=C/c1ccc(N2CCOCC2)cc1)c1ccccc1OCCOc1ccccc1	3.9%	i	25.1µM*	i
CCCCCCC/C=C(\C)[C@@H](O)[C@@H](C)C(=O)N1CCC[C@@H]1C(=O)O	nt	nt	nt	i
Cc1cccc(NC(=O)Cc2coc3ccc4ccccc4c23)n1	-15.8%	i	11.2µM*	i
O=C(Nc1cccc(Cl)c1)O[C@@H]1CC[C@@]23CCCN2C(=O)CCC[C@H]3C1	nt	nt	nt	i
Cn1c(=O)cc(OCC(=O)N2CCN(c3ccccc3Cl)CC2)c2ccccc21	nt	nt	nt	i
Cc1cc(Cl)cc(C)c1OCC(=O)N1CCN(c2ncccn2)CC1	0.1%	i	12.6µM*	i
COc1ccc(N2CCN(C(=O)CSc3nnc4c(C)cc5ccc(C)c(C)c5n34)CC2)cc1	-1.5%	i	14.1µM*	?
COC(=O)C1=C(C)NC(C)=C(C(=O)OCC(C)C)C1c1ccccc1[N+](=O)[O-] (stereo not given)	-3.9%	i	35.5µM*	i
CCOc1ccc2oc(=O)cc(CN3CCN(c4cc(C)ccc4C)CC3)c2c1	nt	i	5.5%	i
CCN(CC)C(=O)c1oc(=O)c2ccccc2c1-c1ccc(C)cc1	nt	nt	nt	i
Cn1cnnc1SCC(=O)Nc1sc2c(c1C(N)=O)CCC2	2.3%	i	0.0%	7.08µM*
O=C(NCCc1c[nH]c2ccccc12)OCc1cn(-c2cccc(C(F)(F)F)c2)nn1	nt	nt	nt	i
